# Measured values from the supplement of paper PMC9794691.
# Legend:
# Test in all cases: area under confluence curve of osimertinib + compound combination regimen (DTP regrowth); compare to osimertinib-only DTP control AUC of the same experiment (AUC (confluence x time, arbitrary))
# H1975 = tested on: H1975
# Outline: (§1)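 The area under the IncuCyte confluence–time curve, calculated in Prism and taken as the median of triplicates where available, is the value reported. It was measured in EGFR-mutant NSCLC lines that received the EGFR inhibitor either alone, followed by a test compound, or together with a fixed-dose test compound until the persister stage (10–21 days) and then drug-free medium. Medium was refreshed every 3–4 days until the inhibitor-only wells were confluent again.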
# HCC2279 = tested on: HCC2279
# Outline: as §1
# HCC2935 = tested on: HCC2935
# Outline: as §1
# HCC4006 = tested on: HCC4006
# Outline: as §1
# HCC827 = tested on: HCC827
# Outline: as §1
# II-18 = tested on: II-18
# Outline: as §1
# PC9 = tested on: PC9
# Outline: as §1
structure (smiles),measurement,setting,value
CCn1nc(C2CCN(C(=O)CCO)CC2)nc1-c1cnc(N)c(-c2nnc(C(C)(C)C)o2)n1 + C=CC(=O)Nc1cc(Nc2nccc(-c3cn(C)c4ccccc34)n2)c(OC)cc1N(C)CCN(C)C [osimertinib],area under confluence curve,"H1975; test compound dose 1000 nM, dosing schedule: sequential, osimertinib-only DTP control AUC in same experiment: 15943, DMSO control AUC in same experiment: 20657",6780
same,area under confluence curve,"H1975; test compound dose 1000 nM, dosing schedule: upfront, osimertinib-only DTP control AUC in same experiment: 27804, DMSO control AUC in same experiment: 20657",13600
same,area under confluence curve,"HCC2279; test compound dose 1000 nM, dosing schedule: sequential, osimertinib-only DTP control AUC in same experiment: 11520, DMSO control AUC in same experiment: 9426",11600
same,area under confluence curve,"HCC2279; test compound dose 1000 nM, dosing schedule: upfront, osimertinib-only DTP control AUC in same experiment: 21942, DMSO control AUC in same experiment: 9426",16800
same,area under confluence curve,"HCC2935; test compound dose 1000 nM, dosing schedule: sequential, osimertinib-only DTP control AUC in same experiment: 6271, DMSO control AUC in same experiment: 13875",6130
same,area under confluence curve,"HCC2935; test compound dose 1000 nM, dosing schedule: upfront, osimertinib-only DTP control AUC in same experiment: 10360, DMSO control AUC in same experiment: 13875",4470
same,area under confluence curve,"HCC4006; test compound dose 1000 nM, dosing schedule: sequential, osimertinib-only DTP control AUC in same experiment: 19238, DMSO control AUC in same experiment: 16638",16700
same,area under confluence curve,"HCC4006; test compound dose 1000 nM, dosing schedule: upfront, osimertinib-only DTP control AUC in same experiment: 21234, DMSO control AUC in same experiment: 16638",5320
same,area under confluence curve,"HCC827; test compound dose 1000 nM, dosing schedule: sequential, osimertinib-only DTP control AUC in same experiment: 8266, DMSO control AUC in same experiment: 27404",7050
same,area under confluence curve,"HCC827; test compound dose 1000 nM, dosing schedule: upfront, osimertinib-only DTP control AUC in same experiment: 13929, DMSO control AUC in same experiment: 27404",11000
same,area under confluence curve,"II-18; test compound dose 1000 nM, dosing schedule: sequential, osimertinib-only DTP control AUC in same experiment: 21014, DMSO control AUC in same experiment: 18482",11100
same,area under confluence curve,"II-18; test compound dose 1000 nM, dosing schedule: upfront, osimertinib-only DTP control AUC in same experiment: 27084, DMSO control AUC in same experiment: 18482",4500
C[C@@]1(C(=O)Nc2ccc(F)nc2)CCCN1c1nc(Nc2cc(C3CC3)n[nH]2)c2cccn2n1 + C=CC(=O)Nc1cc(Nc2nccc(-c3cn(C)c4ccccc34)n2)c(OC)cc1N(C)CCN(C)C [osimertinib],area under confluence curve,"H1975; test compound dose 100 nM, dosing schedule: sequential, osimertinib-only DTP control AUC in same experiment: 22617, DMSO control AUC in same experiment: 16540",13500
same,area under confluence curve,"H1975; test compound dose 100 nM, dosing schedule: upfront, osimertinib-only DTP control AUC in same experiment: 28291, DMSO control AUC in same experiment: 16540",12500
same,area under confluence curve,"HCC2279; test compound dose 100 nM, dosing schedule: sequential, osimertinib-only DTP control AUC in same experiment: 26096, DMSO control AUC in same experiment: 14404",24200
same,area under confluence curve,"HCC2279; test compound dose 100 nM, dosing schedule: upfront, osimertinib-only DTP control AUC in same experiment: 33120, DMSO control AUC in same experiment: 14404",34700
same,area under confluence curve,"HCC2935; test compound dose 100 nM, dosing schedule: sequential, osimertinib-only DTP control AUC in same experiment: 22314, DMSO control AUC in same experiment: 19215",22300
same,area under confluence curve,"HCC2935; test compound dose 100 nM, dosing schedule: upfront, osimertinib-only DTP control AUC in same experiment: 29846, DMSO control AUC in same experiment: 19215",22200
same,area under confluence curve,"HCC4006; test compound dose 100 nM, dosing schedule: sequential, osimertinib-only DTP control AUC in same experiment: 12791, DMSO control AUC in same experiment: 18415",11000
same,area under confluence curve,"HCC4006; test compound dose 100 nM, dosing schedule: upfront, osimertinib-only DTP control AUC in same experiment: 17269, DMSO control AUC in same experiment: 18415",9040
same,area under confluence curve,"HCC827; test compound dose 100 nM, dosing schedule: sequential, osimertinib-only DTP control AUC in same experiment: 15330, DMSO control AUC in same experiment: 21320",12600
same,area under confluence curve,"HCC827; test compound dose 100 nM, dosing schedule: upfront, osimertinib-only DTP control AUC in same experiment: 20798, DMSO control AUC in same experiment: 21320",23300
same,area under confluence curve,"II-18; test compound dose 100 nM, dosing schedule: sequential, osimertinib-only DTP control AUC in same experiment: 8624, DMSO control AUC in same experiment: 11834",533
same,area under confluence curve,"II-18; test compound dose 100 nM, dosing schedule: upfront, osimertinib-only DTP control AUC in same experiment: 10856, DMSO control AUC in same experiment: 11834",1400
CN(C)C(=O)c1cc2cnc(Nc3ccc(N4CCNCC4)cn3)nc2n1C1CCCC1 [Ribociclib] + C=CC(=O)Nc1cc(Nc2nccc(-c3cn(C)c4ccccc34)n2)c(OC)cc1N(C)CCN(C)C [osimertinib],area under confluence curve,"PC9; test compound dose 300 nM, dosing schedule: sequential, osimertinib-only DTP control AUC in same experiment: 23366, DMSO control AUC in same experiment: 88996",13600
same,area under confluence curve,"PC9; test compound dose 300 nM, dosing schedule: upfront, osimertinib-only DTP control AUC in same experiment: 29852, DMSO control AUC in same experiment: 88996",20500
CCN(c1cc(-c2ccc(CN3CCOCC3)cc2)cc(C(=O)NCc2c(C)cc(C)[nH]c2=O)c1C)C1CCOCC1 [Tazemetostat] + C=CC(=O)Nc1cc(Nc2nccc(-c3cn(C)c4ccccc34)n2)c(OC)cc1N(C)CCN(C)C [osimertinib],area under confluence curve,"PC9; test compound dose 1000 nM, dosing schedule: sequential, osimertinib-only DTP control AUC in same experiment: 14030, DMSO control AUC in same experiment: 30326",11100
same,area under confluence curve,"PC9; test compound dose 1000 nM, dosing schedule: upfront, osimertinib-only DTP control AUC in same experiment: 20885, DMSO control AUC in same experiment: 30326",16200
C[C@@H](c1ccc2nccn2c1)n1nnc2ncc(-c3cnn(C)c3)nc21 [Savolitinib] + C=CC(=O)Nc1cc(Nc2nccc(-c3cn(C)c4ccccc34)n2)c(OC)cc1N(C)CCN(C)C [osimertinib],area under confluence curve,"PC9; test compound dose 1000 nM, dosing schedule: sequential, osimertinib-only DTP control AUC in same experiment: 12535, DMSO control AUC in same experiment: 43316",7800
same,area under confluence curve,"PC9; test compound dose 1000 nM, dosing schedule: upfront, osimertinib-only DTP control AUC in same experiment: 15354, DMSO control AUC in same experiment: 43316",11900
COc1cc2nc(C)nc(N[C@H](C)c3cc(N)cc(C(F)(F)F)c3)c2cc1O[C@H]1CCOC1 + C=CC(=O)Nc1cc(Nc2nccc(-c3cn(C)c4ccccc34)n2)c(OC)cc1N(C)CCN(C)C [osimertinib],area under confluence curve,"PC9; test compound dose 1000 nM, dosing schedule: sequential, osimertinib-only DTP control AUC in same experiment: 15163, DMSO control AUC in same experiment: 28684",11600
same,area under confluence curve,"PC9; test compound dose 1000 nM, dosing schedule: upfront, osimertinib-only DTP control AUC in same experiment: 21337, DMSO control AUC in same experiment: 28684",11000
O=C(c1cc(Cc2n[nH]c(=O)c3ccccc23)ccc1F)N1CCN(C(=O)C2CC2)CC1 [Olaparib] + C=CC(=O)Nc1cc(Nc2nccc(-c3cn(C)c4ccccc34)n2)c(OC)cc1N(C)CCN(C)C [osimertinib],area under confluence curve,"H1975; test compound dose 1000 nM, dosing schedule: sequential, osimertinib-only DTP control AUC in same experiment: 22968, DMSO control AUC in same experiment: 15857",19500
same,area under confluence curve,"H1975; test compound dose 1000 nM, dosing schedule: upfront, osimertinib-only DTP control AUC in same experiment: 27164, DMSO control AUC in same experiment: 15857",21000
same,area under confluence curve,"HCC2279; test compound dose 1000 nM, dosing schedule: sequential, osimertinib-only DTP control AUC in same experiment: 26096, DMSO control AUC in same experiment: 14404",23100
same,area under confluence curve,"HCC2279; test compound dose 1000 nM, dosing schedule: upfront, osimertinib-only DTP control AUC in same experiment: 33120, DMSO control AUC in same experiment: 14404",29800
same,area under confluence curve,"HCC2935; test compound dose 1000 nM, dosing schedule: sequential, osimertinib-only DTP control AUC in same experiment: 22314, DMSO control AUC in same experiment: 19215",20700
same,area under confluence curve,"HCC2935; test compound dose 1000 nM, dosing schedule: upfront, osimertinib-only DTP control AUC in same experiment: 29846, DMSO control AUC in same experiment: 19215",26000
same,area under confluence curve,"HCC4006; test compound dose 1000 nM, dosing schedule: sequential, osimertinib-only DTP control AUC in same experiment: 12791, DMSO control AUC in same experiment: 18415",11700
same,area under confluence curve,"HCC4006; test compound dose 1000 nM, dosing schedule: upfront, osimertinib-only DTP control AUC in same experiment: 17269, DMSO control AUC in same experiment: 18415",18000
same,area under confluence curve,"HCC827; test compound dose 1000 nM, dosing schedule: sequential, osimertinib-only DTP control AUC in same experiment: 15330, DMSO control AUC in same experiment: 21320",12400
same,area under confluence curve,"HCC827; test compound dose 1000 nM, dosing schedule: upfront, osimertinib-only DTP control AUC in same experiment: 20798, DMSO control AUC in same experiment: 21320",23700
same,area under confluence curve,"II-18; test compound dose 1000 nM, dosing schedule: sequential, osimertinib-only DTP control AUC in same experiment: 8624, DMSO control AUC in same experiment: 11834",9480
same,area under confluence curve,"II-18; test compound dose 1000 nM, dosing schedule: upfront, osimertinib-only DTP control AUC in same experiment: 10856, DMSO control AUC in same experiment: 11834",9420
same,area under confluence curve,"PC9; test compound dose 1000 nM, dosing schedule: sequential, osimertinib-only DTP control AUC in same experiment: 15001, DMSO control AUC in same experiment: 22064",7460
same,area under confluence curve,"PC9; test compound dose 1000 nM, dosing schedule: sequential, osimertinib-only DTP control AUC in same experiment: 15044, DMSO control AUC in same experiment: 30604",12600
same,area under confluence curve,"PC9; test compound dose 1000 nM, dosing schedule: upfront, osimertinib-only DTP control AUC in same experiment: 20672, DMSO control AUC in same experiment: 30604",16600
same,area under confluence curve,"PC9; test compound dose 1000 nM, dosing schedule: upfront, osimertinib-only DTP control AUC in same experiment: 24924, DMSO control AUC in same experiment: 22064",18600
Cc1[nH]nc(C(F)(F)F)c1Cc1sc2c(c1C(=O)N1C[C@](C)(O)CO1)c(=O)n(C)c(=O)n2C(C)C + C=CC(=O)Nc1cc(Nc2nccc(-c3cn(C)c4ccccc34)n2)c(OC)cc1N(C)CCN(C)C [osimertinib],area under confluence curve,"PC9; test compound dose 1000 nM, dosing schedule: sequential, osimertinib-only DTP control AUC in same experiment: 10725, DMSO control AUC in same experiment: 30578",18600
same,area under confluence curve,"PC9; test compound dose 1000 nM, dosing schedule: upfront, osimertinib-only DTP control AUC in same experiment: 10245, DMSO control AUC in same experiment: 30578",11200
